Hits are enriched below; roughly 1.3% of the tested compounds scored in any of these assays.
MEX-5 binding – C. elegans MEX-5 TCR-2 RNA binding activity; Q9XUB2; MEX-5/FITC-TCR2 RNA binding, fluorescence polarization; active compounds read low; activity score (negative = inhibition of binding), % at 10 µM; 0.38% of 300,000 active; AID 1832;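 active = inhibition past about -25% in most replicates, and total fluorescence under double the plate's negative control median, limit read from the data; inconclusive = replicates evenly split on the limit, or fluorescence at least double controls; inactive = too little inhibition in most replicates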
Target sequence (Q9XUB2 whole entry, looked up): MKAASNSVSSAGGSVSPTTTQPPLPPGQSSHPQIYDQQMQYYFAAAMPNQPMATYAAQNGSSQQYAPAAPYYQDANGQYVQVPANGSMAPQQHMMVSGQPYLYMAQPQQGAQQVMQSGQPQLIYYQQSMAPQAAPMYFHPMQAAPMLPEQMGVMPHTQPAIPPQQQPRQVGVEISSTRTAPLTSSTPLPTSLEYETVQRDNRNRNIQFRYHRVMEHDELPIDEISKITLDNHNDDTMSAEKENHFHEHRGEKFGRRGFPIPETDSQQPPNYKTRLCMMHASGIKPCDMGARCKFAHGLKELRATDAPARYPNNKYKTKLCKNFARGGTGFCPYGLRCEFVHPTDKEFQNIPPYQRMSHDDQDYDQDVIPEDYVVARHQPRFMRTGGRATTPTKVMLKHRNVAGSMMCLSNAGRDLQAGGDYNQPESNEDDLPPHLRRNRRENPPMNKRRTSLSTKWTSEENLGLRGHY
MCL1-BIM inh – inhibitors of human MCL1 binding to BIM-BH3 peptide | AID 2057 | Q07820 | 0.68% of 320,000 active | inhibition, % at 10.9 µM | GST-MCL1 / FITC-Bim-BH3 fluorescence polarization;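 active = inhibition above the mean inhibition of all tested compounds plus 3 SD, set per campaign, cut at about 40% in these data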;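 note: higher means more loss of mP so more displacement of Bim peptide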
GLD-1 TGE inh – GLD-1-TGE RNA interaction inhibition (C. elegans); Q17339; inhibition, % at 5.96 µM; 0.44% of 320,000 active; purified GLD-1 + fluorescein TGE RNA, fluorescence polarization;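 active = percent inhibition above a per-plate cutoff, the plate mean of test compounds plus 3 SD, cut at about 30% in these data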
EBV gp42 block – inhibitors of Epstein-Barr virus glycoprotein 42; Fluorescence polarization binding assay, mP read-out; Q1HVG2; 0.42% of 220,000 active; inhibition, % (tested at 21.74 µM); in the data active = inhibition above about 50%
BCLXL inh – inhibitors of human Bcl-xL; Q07817; GST-Bcl-xL / FITC-Bim BH3 peptide fluorescence polarization; inhibition, % at 10.9 µM; 0.7% of 320,000 active; AID 2129;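 active = inhibition above the mean of all tested compounds plus 3 SD, cutoff set per campaign, cut at about 30% in these data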;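 note: inhibitors lower millipolarization by displacing the labeled peptide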
Target sequence (Q07817 whole entry, looked up): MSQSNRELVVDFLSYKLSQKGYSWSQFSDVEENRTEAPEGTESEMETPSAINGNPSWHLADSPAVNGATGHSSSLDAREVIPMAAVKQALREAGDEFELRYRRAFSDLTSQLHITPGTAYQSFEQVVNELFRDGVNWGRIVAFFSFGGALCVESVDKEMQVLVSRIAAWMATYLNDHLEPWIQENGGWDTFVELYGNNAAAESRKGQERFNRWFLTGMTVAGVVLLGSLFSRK
Large screens that a line does not name were inactive.

Cc1ccc2[nH]c3c(c2c1)CN(C(=O)CN1CCSCC1)CC3	none (no result: MCL1-BIM inh, GLD-1 TGE inh, BCLXL inh)
CCOc1cc(C2C(C#N)=C(N)OC(C)=C2C(C)=O)cc(Br)c1O (centres undefined)	MEX-5 binding -69, MCL1-BIM inh 138, GLD-1 TGE inh 88, EBV gp42 block 51, BCLXL inh 115
COc1cccc(C2C=C(c3ccc(Br)s3)Nc3ncnn32)c1OC (centres undefined)	BCLXL inh 34
CC(=O)c1cc2ccc(O)cc2oc1=O	BCLXL inh 48
CCCN1C(=O)/C(=C/c2c(NCCCOCC)nc3c(C)cccn3c2=O)SC1=S	none (no result: MEX-5 binding, MCL1-BIM inh, GLD-1 TGE inh, BCLXL inh)
COC(C(=O)Nc1ccc(S(=O)(=O)Nc2cccc3ccccc23)cc1)c1ccccc1 (centres undefined)	none
Cc1nn(C)c(C)c1CN(C)C(=O)C1(C)CC1(Br)Br (centres undefined)	none
CSCCC(NS(=O)(=O)c1ccc(C)cc1)C(=O)NCC(C)(C)N1CCOCC1 (centres undefined)	none (no result: MEX-5 binding, EBV gp42 block)
Cc1cc(S(=O)(=O)Nc2nc(CN3CCOCC3)nc3sc4c(c23)CCCC4)ccc1F	none
CCOc1ccc(C(=O)OCC(=O)NCCCc2ccccc2)cc1	BCLXL inh 116 (no result: EBV gp42 block)
CNCc1ccccc1Sc1cccc(O)c1	none
Cc1nn(C)c(C)c1CN(C)C(=O)C1c2ccccc2Oc2ccccc21	MEX-5 binding -47, EBV gp42 block 81, BCLXL inh 31
COc1ccccc1C1C(C#N)=C(N)Oc2c1oc(CO)cc2=O (centres undefined)	none
COc1cccc(/C=N/n2c(-c3ccco3)nc3ccccc3c2=O)c1OC	none
N#CC(C(=O)NCCc1ccccc1)c1nc2ccccc2nc1N1CCCCC1 (centres undefined)	MEX-5 binding inconclusive
CCN1C(=O)/C(=C2/C=Cc3cc(C)ccc3N2CC)N(C)C1=S	none
O=C(CC1CCC1)Nc1cccc2c([N+](=O)[O-])cccc12	none (no result: EBV gp42 block)
CC(=O)C1=C(c2ccccc2)OC(N)=C(C#N)C1c1ccccc1C (centres undefined)	none
CNCc1ccccc1Sc1cc(O)ccc1O	MCL1-BIM inh 42, BCLXL inh 32 (no result: MEX-5 binding)
Cc1ccccc1OCC(=O)OCC(=O)Nc1ccc(Cl)cn1	none (no result: MEX-5 binding, EBV gp42 block)
CN(C)C=Nc1nc2ccccc2nc1N1CCCC1	MCL1-BIM inh 41, BCLXL inh 43
C=CCn1c(C)cc(C)c(C#N)c1=O	none
Nc1ccc(Oc2ccccc2F)nc1	GLD-1 TGE inh 32
COc1ccccc1CNS(=O)(=O)c1cc(-c2cc(C)no2)ccc1C(C)C	none (no result: EBV gp42 block)
COc1ccc(-c2sc(NC(=O)c3ccc(C)cc3)nc2-c2ccc([N+](=O)[O-])cc2)cc1	none
COc1ccc(/C=N/NC(=O)C(=O)/C=C2\NC3(CCCC3)Cc3ccccc32)cc1	none
Cc1cc(-c2ccccc2)[nH]c(=O)c1C#N	none
Cc1c(N=C2N=C(NC(=O)c3cccs3)c3ccccc32)c(=O)n(-c2ccccc2)n1C	EBV gp42 block 125
COc1ccc(-c2coc3cc4oc(=O)cc(-c5ccccc5)c4cc23)cc1F	BCLXL inh 37 (no result: MEX-5 binding)
N#C/C(=C(/O)c1ccc(-c2cccc([N+](=O)[O-])c2)o1)c1nc2ccccc2s1	EBV gp42 block 86 (no result: MCL1-BIM inh, GLD-1 TGE inh, BCLXL inh)
COc1cccc(N=Nc2c(N)[nH]n3c(=O)cc(-c4ccccc4)nc23)c1	none
O=C(/C=C/c1ccoc1)c1ccccc1O	none
CCCN1C(=O)/C(=C\C=C2\N(CC)c3ccccc3C2(C)C)SC1=S	EBV gp42 block active (no result: MCL1-BIM inh, GLD-1 TGE inh, BCLXL inh)
CC1CCc2c(sc3nc(CN4CCOCC4)nc(NS(=O)(=O)c4cccc([N+](=O)[O-])c4)c23)C1 (centres undefined)	EBV gp42 block 59
N#CC(c1nc2ccccc2nc1OCCO)S(=O)(=O)c1ccccc1 (centres undefined)	MEX-5 binding -38
COC/C=C/C1=CC2=CC(=O)C(C)(OC(=O)c3ccco3)C(=O)C2=CO1 (centres undefined)	MCL1-BIM inh 60, GLD-1 TGE inh 31 (no result: MEX-5 binding)
CCOc1ccc(S(=O)(=O)Nc2ccc3c(c2)OCO3)cc1	none (no result: EBV gp42 block)
CCN1C=C(Cc2ccccc2C)C2=C(C1)C(c1ccccc1C)C(C#N)=C(N)O2 (centres undefined)	none
CCN1CCN(C(=O)Nc2cc(Cl)ccc2OC)CC1	none
CCCCCCc1c(O)c2ccccc2[nH]c1=O	none
Cc1ccc(S(=O)(=O)N2CCN(C(=O)COC(=O)CCCOc3ccccc3)CC2)c(C)c1	none (no result: MEX-5 binding, EBV gp42 block)
Cc1ccc(C2NC(=O)c3c(sc4c3CCN(C)C4)N2)o1 (centres undefined)	BCLXL inh 40
Cc1ccc(C(=O)N/C(=C/c2ccco2)C(=O)Nc2cccc(C(=O)O)c2)cc1	none (no result: EBV gp42 block)
Cc1cc(C(=O)NNC(=O)CCCCC(=O)NNC(=O)c2cc(C)[nH]n2)n[nH]1	MEX-5 binding -37
Cc1ccc(NC(=O)CCS(=O)(=O)c2cc3c(cc2Cl)NC(=O)CO3)cc1	MEX-5 binding -26 (no result: EBV gp42 block)
Cc1ccc(-n2[nH]c(C)c(/C=C3/C=Nc4ccccc43)c2=O)cc1C	none
Cc1[nH]c(C)c(S(=O)(=O)NCc2ccco2)c1C(=O)N1CCCCC1	none (no result: EBV gp42 block)
Cc1cc2nc3c(=O)n(C4CCCCC4)c(=O)[nH]c3nc2cc1N	EBV gp42 block 141 (no result: MEX-5 binding, MCL1-BIM inh, GLD-1 TGE inh, BCLXL inh)
COc1cc(OC)c2c(O)c3c(c(-c4c5c(c(O)c6c(OC)cc(OC)cc46)CO[C@@H](C)[C@H]5O)c2c1)[C@H](O)[C@H](C)OC3	MEX-5 binding inconclusive, MCL1-BIM inh 56
CN(C)/C=N/n1cnc2ccccc2c1=O	BCLXL inh 34
COCCn1c(=S)[nH]c2ccc(N(C)C)cc2c1=O	BCLXL inh 32
O=C(/C=C/c1ccc(O)c(O)c1)c1ccccc1O	MEX-5 binding -38
O=C1c2cc(CO)cc(O)c2C(=O)c2c(O[C@@H]3OC(CO)[C@@H](O)[C@@H](O)[C@@H]3O)cccc21 (some centres undefined)	none (no result: EBV gp42 block)
CCSC1=NSC2=NC(=O)/C(=C\c3coc4ccccc4c3=O)C(=N)N12	EBV gp42 block 88 (no result: MEX-5 binding)
Cc1ccc(C(=O)Nc2ccc3c(c2)nc(CCNC(=O)c2ccco2)n3C)cc1	none (no result: EBV gp42 block)
Cn1c(C(=O)NCCCN2CCOCC2)cc2c(=O)n(C)c3ccccc3c21	MEX-5 binding -42
COc1ccc(NC(=O)CN2C(=O)/C(=C3\SC(=S)N(C4CCS(=O)(=O)C4)C3=O)c3ccccc32)cc1 (centres undefined)	EBV gp42 block 61
CC(=O)C1(C)OC(N)=C(C#N)C(c2ccccc2)C1(C#N)C#N (centres undefined)	BCLXL inh 43
CN(C)c1ccc(/C=C/C(=O)c2cc(Cl)ccc2O)cc1	EBV gp42 block 65
FC(F)(F)c1cc(Cl)c2nc(-c3ccccc3)cn2c1	none
COc1ccc(C2=CC3=CC(=O)C(C)(O)C(=O)C3=CO2)cc1 (centres undefined)	MEX-5 binding -38 (no result: EBV gp42 block)

Assay outcomes as filed in PubChem.
